Assay outcomes as filed in PubChem BioAssay.
Shiga toxin inh – blocks Shiga toxin action in Vero cells; Vero cells, Shiga toxin protein synthesis inhibition reporter; inhibition, % at 38.7 µM; 290,000 tested, 9.2% active; in the data active means inhibition mostly above about 28%, no sharp cut-off; inactive means mostly below about 43%
Pf growth 96h – inhibits malaria parasite growth, 96 h. P. falciparum luciferase reporter growth, 96 h. Potency, µM (series often up to 28.7 µM), usual class: inhibitors. 320,000 tested, 6.9% active
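Two parasite generations (96 h, 37 C, 5% CO2) of compound exposure in infected erythrocytes (0.05% parasitemia, 2% hematocrit). Luciferase-reporter P. falciparum; decreased luminescence indicates inhibited growth, aimed at apicoplast-acting delayed death.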
CHX counter – affects cycloheximide protein synthesis inhibition readout, counter-screen. cell reporter, cycloheximide protein synthesis inhibition counterscreen. max response, %. 300,000 tested, 12% active. AID 2314; in the data active means max response mostly above about 13%, no sharp cut-off; inactive means mostly below about 14%; further: read at 38.3 µM for the half of the compounds with a filed dose
NS1 inh – inhibitors of influenza NS1 protein function. Potency, µM (top dose mostly 46.1 µM). 270,000 tested, 0.4% active. AID 2326; calls by dose curve; further: actives are rising curves; nearly all actives have a fitted effect of over 50% in size
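A cell-based growth assay was used: compounds that relieve NS1-induced slow growth of budding yeast raise OD600. Assay medium was yeast nitrogen base with ammonium sulphate and -URA supplement, pH 6.0, with 2% galactose.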
Pf growth 48h – P. falciparum growth inhibition at 48 hours (one generation) | P. falciparum luciferase growth in erythrocytes, 48 h | Potency, µM (top dose mostly 28.7 µM), most hits filed as inhibitors | 310,000 tested, 5.9% active
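First compound was added to culture medium, then infected red cells at 0.1% parasitemia and 2% hematocrit (final). After incubation at 37 C under 5% CO2, luciferase detection reagent was dispensed and light output recorded.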
Flu NS1 inh – validation of influenza NS1 protein function inhibitors; shares compounds with NS1 inh; influenza NS1 function cell assay, 15-point titration; 1,400 tested, under 10 active; activity change, negative = inhibition, % at 32.9 µM; calls by dose curve
CLK4 ADP-Glo – CLK4 (human) kinase inhibition, ADP-Glo confirmation; 65 tested, 80% active; recombinant Clk4, RS peptide, ADP-Glo luminescence; AID 1969; Potency, µM (doses to about 80 µM), actives largely listed as inhibitors; shares compounds with Pf growth 48h
Target sequence (Q9HAZ1 whole entry, looked up): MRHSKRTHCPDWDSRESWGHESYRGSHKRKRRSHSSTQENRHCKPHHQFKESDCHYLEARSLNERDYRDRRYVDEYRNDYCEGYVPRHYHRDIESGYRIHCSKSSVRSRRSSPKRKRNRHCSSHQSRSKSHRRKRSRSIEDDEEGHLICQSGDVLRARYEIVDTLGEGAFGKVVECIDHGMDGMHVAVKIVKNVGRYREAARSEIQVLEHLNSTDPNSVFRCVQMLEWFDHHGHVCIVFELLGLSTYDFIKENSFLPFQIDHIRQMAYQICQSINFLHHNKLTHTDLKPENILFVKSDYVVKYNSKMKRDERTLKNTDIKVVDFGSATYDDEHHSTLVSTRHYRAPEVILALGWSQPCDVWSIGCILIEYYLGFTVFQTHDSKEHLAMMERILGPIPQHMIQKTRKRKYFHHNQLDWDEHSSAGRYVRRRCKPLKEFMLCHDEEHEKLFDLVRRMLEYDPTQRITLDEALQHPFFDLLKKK
CLK4 cf ADP-FP – confirmation of human CDC-like kinase 4 (CLK4) inhibitors; shares compounds with Pf growth 48h; recombinant Clk4, ADP Transcreener FP, RS peptide; Potency, µM (highest dose often 80 µM), hits mostly inhibitors; 65 tested, 70% active; AID 1983
Large screens that a line does not name were inactive (follow-up assays come after a bar, where shown). Most compounds without a hit are left out; they make up all but 21% or so of the library. Unless noted, the call rests on the fitted dose curve; in most records, active means well fitted curve in the direction sought with a large enough effect; inconclusive means small, poorly fitted or top-dose-only effect, or another doubt; inactive means no such curve, though single readings can be large; an effect the other way counts as inactive or inconclusive.

c1cncc(-c2ccc3ncnc(NCc4ccc5c(c4)OCO5)c3c2)c1	Pf growth 96h inconclusive, Pf growth 48h inconclusive (no result: Shiga toxin inh, CHX counter, NS1 inh) | CLK4 ADP-Glo 7.08µM | CLK4 cf ADP-FP 11.2µM
CC(=O)c1cccc(CN2CCCC(CCC(=O)NCc3ccc(F)c(F)c3)C2)c1 (configuration not stated)	Pf growth 96h inconclusive, Pf growth 48h inconclusive
COc1cc(/C=N/n2nnnc2Nc2ccccc2)cc(OC)c1OC	Pf growth 96h inconclusive, Pf growth 48h inconclusive
c1cncc(CNc2ncnc3ccc(-c4cccnc4)cc23)c1	Pf growth 96h inconclusive, Pf growth 48h inconclusive (no result: Shiga toxin inh, CHX counter, NS1 inh) | CLK4 ADP-Glo 7.94µM | CLK4 cf ADP-FP 12.6µM
CCCc1c(OCCCOc2ccc(OCC(=O)O)cc2)ccc(C(C)=O)c1O	none (no result: Shiga toxin inh, CHX counter)
CCC(C)NC(=O)c1csc2c1CCCCC2 (configuration not stated)	none (no result: Pf growth 96h)
Cc1cccc(-c2noc(-c3ccc4c(c3)OCO4)n2)c1	none
COc1cccc(-c2ccc3ncnc(NCc4cccc(C)c4)c3c2)c1	Pf growth 96h 3.7µM, Pf growth 48h 6.57µM (no result: Shiga toxin inh, CHX counter, NS1 inh) | CLK4 ADP-Glo 1.26µM | CLK4 cf ADP-FP 1.78µM
COCCCNC(=O)c1ccccc1-c1cc(C)no1	none
c1nc(NCc2ccc3c(c2)OCO3)c2cc(-c3ccoc3)ccc2n1	Pf growth 96h inconclusive, Pf growth 48h inconclusive (no result: Shiga toxin inh, CHX counter, NS1 inh) | CLK4 ADP-Glo 0.708µM | CLK4 cf ADP-FP 0.891µM
COCc1nnc(NS(=O)(=O)c2c(C)cc(C)cc2C)s1	none (no result: Pf growth 48h)
CN(Cc1ccco1)c1ncnc2ccc(-c3ccoc3)cc12	Pf growth 96h inconclusive, Pf growth 48h inconclusive (no result: Shiga toxin inh, CHX counter, NS1 inh) | CLK4 ADP-Glo 0.251µM | CLK4 cf ADP-FP 0.316µM
COc1ccccc1NC(=O)c1c(N=Cc2ccccc2O)cnn1C	none
COc1cccc(-c2ccc3ncnc(NCc4cccc(F)c4)c3c2)c1	Pf growth 96h 3.7µM, Pf growth 48h 6.57µM (no result: Shiga toxin inh, CHX counter, NS1 inh) | CLK4 ADP-Glo 0.631µM | CLK4 cf ADP-FP 0.891µM
N#Cc1c(NC(=O)c2ccc(-c3ccccc3[N+](=O)[O-])o2)sc2c1CCCC2	NS1 inh inconclusive | Flu NS1 inh inactive
C/C(=N\Nc1ccc2nncn2n1)c1ccccn1	Pf growth 96h inconclusive, Pf growth 48h inconclusive
Cc1cc(N)nc2nc(C(F)(F)F)nn12	none (no result: NS1 inh)
CC1Cc2ccccc2N1CC(=O)NCc1ccc2c(c1)OCO2 (configuration not stated)	none
Cc1cc(C)c2c(-c3ccc(-c4ccc(C(F)(F)F)cc4)cc3)cc(=O)oc2c1	none (no result: Pf growth 96h, NS1 inh, Pf growth 48h)
Clc1ccccc1-c1ccc2ncnc(NCc3ccc4c(c3)OCO4)c2c1	Pf growth 96h 3.7µM, Pf growth 48h 8.28µM (no result: Shiga toxin inh, CHX counter, NS1 inh) | CLK4 ADP-Glo inconclusive | CLK4 cf ADP-FP inactive
CN(Cc1ccco1)c1ncnc2ccc(-c3ccccc3Cl)cc12	Pf growth 96h inconclusive, Pf growth 48h 9.28µM (no result: Shiga toxin inh, CHX counter, NS1 inh) | CLK4 ADP-Glo 10µM | CLK4 cf ADP-FP 15.8µM
Fc1cccc(CNc2ncnc3ccc(-c4ccc5c(c4)OCO5)cc23)c1	Pf growth 96h 2.94µM, Pf growth 48h 4.15µM (no result: Shiga toxin inh, CHX counter, NS1 inh) | CLK4 ADP-Glo 0.141µM | CLK4 cf ADP-FP 0.0891µM
CCOc1ccccc1-c1nnc2n1N=C(c1ccccc1OC)CS2	none (no result: Pf growth 96h, NS1 inh, Pf growth 48h)
Clc1ccccc1-c1ccc2ncnc(NCc3cccnc3)c2c1	Pf growth 96h inconclusive (no result: Shiga toxin inh, CHX counter, NS1 inh) | CLK4 ADP-Glo 12.6µM | CLK4 cf ADP-FP inconclusive
CCC(C)N(C(=O)COC(=O)c1[nH]c(C)c(C(C)=O)c1C)C1CCS(=O)(=O)C1 (configuration not stated)	NS1 inh 3.2µM | Flu NS1 inh inactive
Cc1cccc(C)c1NC(=O)Nc1ccc2c(c1)OCO2	Pf growth 48h inconclusive (no result: NS1 inh)
Clc1cccc(-c2ccc3ncnc(NCc4cccnc4)c3c2)c1	Pf growth 96h 13.1µM, Pf growth 48h inconclusive (no result: Shiga toxin inh, CHX counter, NS1 inh) | CLK4 ADP-Glo 4.47µM | CLK4 cf ADP-FP inconclusive
c1cncc(CNc2ncnc3ccc(-c4ccc5c(c4)OCCO5)cc23)c1	none (no result: Shiga toxin inh, CHX counter, NS1 inh) | CLK4 ADP-Glo 0.398µM | CLK4 cf ADP-FP 0.708µM
C/C(=N\NC(=O)c1ccc(O)cc1)c1ccc2c(c1)OCCO2	Pf growth 96h inconclusive (no result: Shiga toxin inh, CHX counter, NS1 inh)
